By inhibition is commonly meant the drop in the measured response relative to a control, in per cent.

About 2,400 (1.1%) of roughly 220,000 compounds were called active. Shown is part of a subset that was picked to be rich in actives. Unmarked numbers belong to inactive results.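 Rule for the calls: active = inhibition above a per-campaign cutoff, the mean inhibition of all tested compounds plus 3 SD (cut at about 27% in these data); inactive = the rest.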

The nature of this experiment: parental Ba/F3 cell viability inhibition, counter-screen for JAK2V617F inhibitor project, murine pro-B, CellTiter-Glo luminescence (AID 1486).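 Note: 0% = DMSO wells and 100% = JAK Inhibitor I control wells.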 Particulars: CellTiter-Glo ATP luminescence, at 5.6 µM, active compounds read high. Background: Counterscreens check selectivity or assay interference.
For the molecule `Cc1ccc(-c2nc(SCC(=O)Nc3ccccc3OC(F)F)c3c(C)c(C(=O)O)sc3n2)cc1`, the inhibition was 1.45%. In the case of `COc1cc(OC)c(OC)cc1/C=N/Nc1ncnc2c1[nH]c1ccc(C)cc12` it was -0.75%; in that of `COc1ccc(NC(=S)Nc2ccccc2Cl)cn1`, 9.94%; in that of `Cc1ccccc1NC(=O)CN1C(=O)N/C(=C\c2cccn2-c2cccc(C(=O)O)c2)C1=O`, 7.07%. Consider `COc1ccc2[nH]c(C(=O)Nc3ccccc3Cl)cc2c1`, for which the inhibition is -2.76%. On to `CCOC(=O)c1[nH]c2c(c1-c1ccccc1)C(=O)CC(c1ccc(Cl)cc1)C2` (stereo not drawn), for which the inhibition was 8.29%. On to `O=c1c2ccccc2nc2n1C(CSCc1cccc(C(F)(F)F)c1)CS2` (stereo not drawn), for which the inhibition is 17.3%.

As to `Cc1cc2cc(CNC(=O)c3cccs3)ccc2[nH]1`, the inhibition was 39% (active). To `Cc1cc(N2CCN(Cc3ccc4c(c3)OCO4)CC2)n2ncnc2n1` belongs 8.83%; to `CCNC(=O)c1sccc1-n1cccc1`, 2.59%. In the case of `COC(=O)C(C)Sc1nc2c(c(=O)n(C)c(=O)n2C)n1Cc1cccc(C)c1` (stereo not drawn) it was 4%; in that of `CCOC(=O)c1[nH]c2c(c1C)C(=O)CC(c1ccc(N(C)C)cc1)C2` (stereo not drawn), 4.47%. As for `CCCOc1ccccc1C1CC(=O)Nc2cc3c(cc21)OCO3` (stereo not drawn), the inhibition was 71.8% (active). For `Cn1ncc2c(NNC(=O)Cc3cccc4ccccc34)ncnc21`, the inhibition was 6.49%.

`S=c1[nH]nc(-c2ccccc2)n1/N=C/c1c[nH]c2ccccc12`: the inhibition was 0.81%. Consider `CC(C)CC(=O)N1CCC(O)(CS(=O)(=O)Cc2ccccc2)CC1`, for which the inhibition was 50.5% (active). With `O=C(CNS(=O)(=O)c1ccccc1)NCC(=O)OCc1ccccc1F`, the inhibition was 8.12%. With `Cn1ccc(=Nc2ccc(NC(=O)c3ccc(N=c4ccn(C)c5ccc([N+](=O)[O-])cc45)cc3)cc2)cc1`, the inhibition is 29.7% (active). To `CSc1ccc(/C=N/NC(=O)c2cccc(Cl)c2)cc1` belongs 1.81%; to `CCOc1ccc(Br)cc1CSC(=N)N`, 6.11%; to `CC(C)C(C)(C#N)NC(=O)CSc1nncn1-c1ccccc1` (stereo not drawn), 6.72%. Take `CC1CCN(C(=O)c2ccc(S(=O)(=O)Cc3cc(F)ccc3F)c([N+](=O)[O-])c2)CC1`: the inhibition was 2.51%.

As to `CN(Cc1cccnc1)C(=O)c1cc(COc2ccc3ncccc3c2)on1`, the inhibition is 84.6% (active).

`Cc1cc2c(cc1C)[n+](C)cn2CC(O)COCC1CC=CCC1` (stereo not drawn): the inhibition is 77.5% (active). Take `CC1=NOC(=O)/C1=C\c1ccccc1`: the inhibition is -2.02%. Consider `COc1cccc(OC)c1C(=O)Nc1ccc(N2CCCCC2)cc1`, for which the inhibition is 9.75%. With `Cc1ccc(C)c2[nH]c(=O)c(CCNC(=O)c3cccs3)cc12`, the inhibition is 6.4%.

With `CC1(C)CC(=O)C(C=NCCC2=CCCCC2)=C(O)C1`, the inhibition was 6.01%. With `CCc1cccc(CC)c1NC(=S)NCc1ccc2[nH]c(C)cc2c1`, the inhibition is 8.67%. On to `O=C(/C=C/c1ccc(Cl)c([N+](=O)[O-])c1)c1ccc(O)cc1`, for which the inhibition was 2.68%.

Take `Cc1ccc(S(=O)(=O)Nc2ccc3ncccc3c2)cc1`: the inhibition was 37.5% (active). On to `Cc1ccc(NC(=O)OCc2cncs2)cc1`, for which the inhibition was 8.02%. As for `CCOC(=O)C1CCN(C(=O)/C=C/c2cc(OC)c(OC)c(OC)c2)CC1`, the inhibition was 2%. For `O=C(O)CC1=C(Nc2ccccc2)C(=O)N(c2ccccc2)C1c1ccc(Cl)cc1` (stereo not drawn), the inhibition is 1.11%. Consider `COc1ccc(NS(=O)(=O)c2ccc(NC(=O)c3ccc(N(C)S(C)(=O)=O)cc3)cc2)cc1`, for which the inhibition was 5.44%. As for `Cn1c(-c2ccc(F)cc2)cnc1SCC(=O)NNC(=O)Cc1ccccc1`, the inhibition was 1.6%. Turning to `Cc1cc(OCCCC(=O)NCCN2C(=O)S/C(=C\c3cccnc3)C2=O)ccc1Cl`, the inhibition was 6.03%.

As for `Oc1ccc2ccccc2c1C=Nc1ccccc1`, the inhibition is 3.24%.

In the case of `CSc1ccc(C#N)cc1NC(=O)c1ccc(Cl)cc1`, the inhibition is 1.1%. In the case of `CN(NC(=O)c1ccccc1F)c1nc(C(F)(F)F)nc2ccccc12`, the inhibition was 73.9% (active). For the molecule `CCCCCCCCn1c2c(c(=N)c3c1CCC3)CCCC2`, the inhibition was 88.4% (active).

For the molecule `O=C(COc1ccccc1F)NNC(=O)c1ccc(N2CCCCC2)c([N+](=O)[O-])c1`, the inhibition was 2.6%.

With `CC1=C/C(=N\S(=O)(=O)c2ccccc2)C(C(C)C)=CC1=O`, the inhibition is 5.54%. For `COc1ccc(-n2nnnc2SCC(=O)NCc2cccs2)cc1`, the inhibition is 7.65%. For the molecule `CCOC(=O)c1cn(Cc2cccc(C)c2)nn1`, the inhibition is 2.15%. Turning to `Cc1cc(Oc2ccccc2)nc(N2CCOCC2)n1`, the inhibition was 2.47%.

For the molecule `O=[N+]([O-])c1cccc(Nc2c3ccccc3nc3ccccc23)c1`, the inhibition was 2.06%. For the molecule `CN1CCc2nc(SC(C(=O)O)c3ccccc3)c(C#N)c(-c3cccs3)c2C1` (stereo not drawn), the inhibition is -0.18%. For `O=C(C1CCCO1)N1CCN(C(=S)Nc2cccc(Cl)c2)CC1` (stereo not drawn), the inhibition was 9.12%. With `COc1cc(OC)cc(C(=O)NCC(=O)OCc2csc(-c3ccccc3)n2)c1`, the inhibition was 10.9%. For `Cc1cc(C)n(-c2cc(Oc3ccccc3)ncn2)n1`, the inhibition is 4.63%. Turning to `O=C(Nn1c(SCc2ccc([N+](=O)[O-])cc2)nc2ccccc2c1=O)c1ccc(F)cc1`, the inhibition is -1.55%. Regarding `O=C(Nc1ccccc1Cl)c1ccc2nsnc2c1`, the inhibition is 9.68%. To `COc1ccc(OCC(=O)NNC(=O)c2cccc(C)c2)cc1` belongs 1.18%; to `CC1(C)CCSC(/C=C/c2ccccc2)=N1`, -2.99%; to `COc1cccc(C(O)Cc2nc3ccccc3n2C)c1OC` (stereo not drawn), 0.12%. In the case of `Fc1ccc2[nH]c3c(N4CCN(Cc5ccc6c(c5)OCO6)CC4)ncnc3c2c1` it was 43.4% (active); in that of `CC(=O)Nc1nc(N(C)C)nc(N(C)C)n1`, 2.27%. As to `CCOC(=O)C1CCN(c2ncnc3c2oc2ccc(Br)cc23)CC1`, the inhibition was 6.89%. As to `COc1cc2c(cc1O)[C@H](Cc1ccc(Oc3cc(C[C@@H]4NCCc5cc(OC)c(O)cc54)ccc3O)cc1)NCC2`, the inhibition is 5.61%. For `CCOC(=O)c1cc(-c2nnc(-c3cc(OC)c(OC)c(OC)c3)o2)c(C)nc1C`, the inhibition was 3.72%. To `Cc1ccc(-c2noc(CN3CCN(Cc4ccccc4)CC3)n2)cc1` belongs 3.84%; to `CCCc1nnc(SCC(=O)N2C(C)CCCC2C)n1CC` (stereo not drawn), 2.43%.

For the molecule `O=C(COC(=O)c1cc(=O)[nH]c2ccccc12)Nc1nc(-c2cccc(Br)c2)cs1`, the inhibition is 3.32%. With `Fc1ccc2[nH]c3c(N4CCSCC4)ncnc3c2c1`, the inhibition was 2.75%. Turning to `CCN1/C(=C/C(=S)Nc2ccccc2)Sc2ccccc21`, the inhibition was 0.08%. For the molecule `O=C(CSc1nc2cc3c(cc2c(=O)n1CCC1=CCCCC1)OCO3)NCc1ccco1`, the inhibition is 33.2% (active). For the molecule `CC1CCCCN1S(=O)(=O)c1ccc(S(=O)(=O)N(CC(=O)Nc2ccccc2)Cc2cccs2)cc1` (stereo not drawn), the inhibition was 1.87%.

On to `COc1ccc(NS(=O)(=O)c2ccc(NC(C)=O)cc2)cc1OC`, for which the inhibition is 36.4% (active).

For the molecule `Nc1ccc(C(=O)OCC(=O)NC2CCS(=O)(=O)C2)cc1[N+](=O)[O-]` (stereo not drawn), the inhibition is -1.89%.

As to `CCN(CC)c1ccc(NC(=O)c2ccc(Cl)nc2)cc1`, the inhibition is 72.5% (active). Take `COc1ccc(-c2csc(NC3OC(=O)c4ccccc43)n2)cc1` (stereo not drawn): the inhibition is -1.11%. In the case of `Nc1nonc1-n1nnc(C(=O)N/N=C/c2cc(Br)ccc2O)c1CSC1=NCCS1`, the inhibition is 4.7%. Consider `c1ccc(-n2ncc3c2ncn2c(C4CCCCC4)nnc32)cc1`, for which the inhibition is 97.5% (active). For the molecule `C=C(C)Cn1c(SCC(=O)NCc2ccco2)nc2sc3c(c2c1=O)CCC3`, the inhibition was 1.93%.

With `Cc1ccc(C(=O)Nc2nc(N)n(-c3ccccc3)n2)cc1`, the inhibition was -1.21%. For the molecule `COc1ccccc1C1C2=C(COC2=O)Nc2cc3c(cc21)OCO3` (stereo not drawn), the inhibition is 80.4% (active).

As for `COc1ccc(N2C(=O)CNC2=S)cc1`, the inhibition is 2.23%. As for `CC(C)CCN1CCN(Cc2cn[nH]c2C2CCCCC2)CC1CCO` (stereo not drawn), the inhibition is 5.24%.

With `CC1=CC(C)(C)NC(=S)N1NC(=O)c1ccccc1Cl`, the inhibition was -3.65%. As for `O=C(/C=C/c1ccc(OCc2c(F)cccc2Cl)cc1)N1CCOCC1`, the inhibition was 67.9% (active). As for `CCOc1cccc(NC(=O)Cn2nc(-c3ccc4c(c3)OCCO4)ccc2=O)c1`, the inhibition is 1.09%. As for `COc1cccc(-n2c(SCC(=O)c3c[nH]c4ccccc34)nc3ccccc3c2=O)c1`, the inhibition was 3.88%. Consider `CCN1CCN(C(c2cccnc2)c2cc(Cl)c3cccnc3c2O)CC1` (stereo not drawn), for which the inhibition was 4.4%. Turning to `COc1cccc(C(=O)Nc2ccc(NC(=O)c3ccco3)cn2)c1`, the inhibition is -2.07%.

Consider `Cc1ccc(/C=C/C(=O)O)cc1S(=O)(=O)N1CCC(Cc2ccccc2)CC1`, for which the inhibition is -3.54%. As to `CC1CCCN(S(=O)(=O)c2ccc(C(=O)Nc3nnc(-c4ccncc4)o3)cc2)C1` (stereo not drawn), the inhibition was 6.63%. Regarding `Cc1ccc(C2CCN(C(=S)Nc3cccc(Cl)c3)C2)cc1` (stereo not drawn), the inhibition was 54% (active). In the case of `CCOC(=O)c1ccc(NC(=O)Cn2nnc(-c3ccc(C)cc3)n2)cc1` it was 1.76%; in that of `Cc1cccc(Cn2cnc3c(N)c(C)c(C)cc32)c1`, 32.6% (active). As to `CC1(C)C=C2[C@H]3CC[C@@H]4[C@@]5(C)CCC(=O)C(C)(C)[C@@H]5CC[C@@]4(C)[C@]3(C)CC[C@@]2(C(=O)O)CC1`, the inhibition was 4.85%.

Regarding `O=C(COC(=O)CNC(=O)c1ccccc1F)NCC(F)(F)F`, the inhibition is 0.89%. Take `COc1cc(C2CC(=O)c3cnc(NC(C)=O)nc3C2)cc(OC)c1OC` (stereo not drawn): the inhibition is 2.9%. `COC(=O)c1ccc(NC(=S)Nc2cccc(C)n2)cc1`: the inhibition is -3.59%. `CCOC(=O)C1=C(N)N2C(=O)C(C)SC2=C(C(=O)OCC)C1c1cc(OC)c(OC)c(OC)c1` (stereo not drawn): the inhibition is 66% (active). On to `CN(Cc1ccccc1)C(=O)CCc1ccccc1`, for which the inhibition was 1.56%.

Regarding `CCc1ccc(-n2c(SCc3cc(=O)n4cc(Br)ccc4n3)nc3[nH]ncc3c2=O)cc1`, the inhibition was 3.56%.

As for `CN1/C(=C\C=C2\N=C(c3ccc(F)cc3)OC2=O)C(C)(C)c2ccccc21`, the inhibition was 30.4% (active).

Values taken from PubChem BioAssay AID1486 (The Scripps Research Institute Molecular Screening Center, 2009).
